From PubChem BioAssay AID540332 (The Scripps Research Institute Molecular Screening Center, 2011)
Values without a mark were called inactive. No rule for the calls is given here.

Test system: Potassium Channel KATP
Test: selectivity profile across receptors and CYP450s – biochemical, Ricerca HitProfilingScreen, CYP450, set 2, selectivity assay for S1P4 agonist project, profiling panel (AID 540332)
Conditions: at 30 µM; hits give high values

Work on `COCCN=C1S/C(=C\c2cc(C)n(-c3ccc(F)cc3F)c2C)C(=O)N1C` yielded an inhibition of -5%.
